A collection of fitness landscapes (doi:10.1126/science.1257360)
Over roughly 140,000 sequences, “enrichment ratio after two sorts for PhoP signalling” has its median near 0; the highest 2% begin near 11. The entries come from a sample that favours the highest values as a whole.

B1: PhoQ; a variant is named by its letters at X, in order, P23837 (parent)
chain: MKKLLRLFFPLSLRVRFLLATAAVVLVLSLAYGMVALIGYSVSFDKTTFRLLRGESNLFYTLAKWENNKLHVELPENIDKQSPTMTLIYDENGQLLWAQRDVPWLMKMIQPDWLKSNGFHEIEADVNDTSLLLSGDHSIQQQLQEVREDDDDAEMTHSVAVNVYPATSRMPKLTIVVVDTIPVELKSSYMVWSWFIYVLSANLLLVIPLLWVAAWWSLRPIEALAKEVRELEEHNRELLNPATTRELTSLVRNLNRLLKSERERYDKYRTTLTDLTHSLKTPLXXLQXXLRSLRSEKMSVSDAEPVMLEQISRISQQIGYYLHRASMRGGTLLSRELHPVAPLLDNLTSALNKVYQRKGVNISLDISPEISFVGEQNDFVEVMGNVLDNACKYCLEFVEISARQTDEHLYIVVEDDGPGIPLSKREVIFDRGQRVDTLRPGQGVGLAVAREITEQYEGKIVAGESMLGGARMEVIFGRQHSAPKDE

Variants of: B1
Experiment: enrichment ratio after two sorts for PhoP signalling (ratio (wild type AVST 3.29)); higher = more functional
Conditions: with PhoP (E. coli)

Variant | enrichment ratio
NIYP | ≤ 0.25
LAFW | ≤ 0.25
YYWT | ≤ 0.25
ASTK | ≤ 0.25
ASDK | ≤ 0.25
ASTI | 13.9
ASLI | 12.7
ASLK | 8.78
ASLL | 19.9
ASWI | 2.59
VRLL | ≤ 0.25
ASTQ | 3.55
ASLA | 14.6
ASLS | 10.2
FNCT | ≤ 0.25
VWPK | ≤ 0.25
EMQV | ≤ 0.25
RTWK | ≤ 0.25
KHEA | ≤ 0.25
EWFR | ≤ 0.25
ASLY | 13.9
KSLY | ≤ 0.25
ASNT | ≤ 0.25
ASLT | 11.9
ASNY | ≤ 0.25
ASMT | 12

Variant | enrichment ratio
ASFT | 1.36
KSMT | ≤ 0.25
KHPW | ≤ 0.25
MQFI | 0.491
WDYP | ≤ 0.25
ATVW | 3.56
WCCW | ≤ 0.25
MCYN | 11.3
KCYN | ≤ 0.25
MLYN | 1.73
MCYM | 14.1
MLYM | 8.36
KCYM | ≤ 0.25
QGPI | ≤ 0.25
VQSP | ≤ 0.25
FRQT | ≤ 0.25
YETN | ≤ 0.25
ACSF | 13.3
ACSK | 4.64
ACGR | ≤ 0.25
ACSM | 13.2
GKCK | ≤ 0.25
TDGP | ≤ 0.25
RGGM | ≤ 0.25
NMRS | ≤ 0.25
NMSA | ≤ 0.25

Variant | enrichment ratio
HPHS | ≤ 0.25
LAQE | ≤ 0.25
TGQE | 24.5
PTQE | ≤ 0.25
TQQE | 44.9
YTQE | ≤ 0.25
KMQE | ≤ 0.25
TIQE | 15.1
AIQE | ≤ 0.25
RNQE | ≤ 0.25
TKQE | 16.5
GGQE | ≤ 0.25
TIQC | 0.791
YCTL | 0.295
YAID | ≤ 0.25
WAIW | ≤ 0.25
TIAS | 11.1
HPPD | ≤ 0.25
HRCR | ≤ 0.25
RAAD | ≤ 0.25
GWLP | ≤ 0.25
FRVC | ≤ 0.25
SLQE | ≤ 0.25
KAQE | ≤ 0.25
TLQE | 11.7
SQQE | ≤ 0.25

Variant | enrichment ratio
KSQE | ≤ 0.25
SNQE | 18.7
RSER | ≤ 0.25
WLMW | ≤ 0.25
YVFS | ≤ 0.25
GCFM | ≤ 0.25
EFLK | ≤ 0.25
TFLG | 11.8
PFLG | ≤ 0.25
TFTG | 13.3
WILG | ≤ 0.25
TFAG | 2.03
TFFG | ≤ 0.25
VSRM | ≤ 0.25
TEYG | 1.95
NAGI | ≤ 0.25
KAGI | ≤ 0.25
TAQQ | 32.8
TAFP | 0.47
LQQQ | ≤ 0.25
TAGI | 13.1
YTNC | ≤ 0.25
SRQY | ≤ 0.25
YTNY | ≤ 0.25
SQFA | ≤ 0.25
TTYY | 2.55

Variant | enrichment ratio
TTNS | 3.5
TTNY | 25.4
STNY | 14.2
HVQK | ≤ 0.25
PLIG | ≤ 0.25
VDHE | ≤ 0.25
KCGF | ≤ 0.25
TMTF | 11.5
VHGF | ≤ 0.25
WITF | ≤ 0.25
TMGF | 13.3
TGGF | 15
THGF | 8.21
CFGF | ≤ 0.25
AHGF | ≤ 0.25
NVTF | ≤ 0.25
TMHF | 1.51
AIGF | 11.6
WAVD | ≤ 0.25
HSRC | ≤ 0.25
RGHS | ≤ 0.25
VKVV | ≤ 0.25
MFSR | ≤ 0.25
LVPR | ≤ 0.25
GRNL | ≤ 0.25
YHIC | ≤ 0.25

Variant | enrichment ratio
PQKS | ≤ 0.25
SIVS | 4.88
EEGF | ≤ 0.25
EYGF | ≤ 0.25
TNGF | 15.9
TNHF | ≤ 0.25
TVGF | 18.5
SLGF | 10.1
PLGF | ≤ 0.25
MNGF | 3.05
TLGF | 12.8
EIGF | 17.3
NVGF | ≤ 0.25
TVHF | ≤ 0.25
EVNL | ≤ 0.25
TCLE | ≤ 0.25
KQLE | ≤ 0.25
DCCE | ≤ 0.25
THTS | 1.63
SNKW | ≤ 0.25
SQFG | ≤ 0.25
TLHF | ≤ 0.25
TNGD | ≤ 0.25
MNGL | 9.61
TLQF | 15.7
TNNL | 0.757

Variant | enrichment ratio
KAQF | ≤ 0.25
TNGI | 15.2
MNGI | 5.05
TNGL | 12.6
DQWL | ≤ 0.25
LLTH | ≤ 0.25
CFSY | ≤ 0.25
QPRN | ≤ 0.25
FNQY | ≤ 0.25
DTFM | ≤ 0.25
LQVE | ≤ 0.25
ADMQ | ≤ 0.25
AMMI | 15
AMMS | 1.12
AMMD | ≤ 0.25
AIMQ | ≤ 0.25
AMMV | 21.8
NMMI | ≤ 0.25
AMPV | ≤ 0.25
AMMQ | 13.1
GMVM | 3.22
SNKV | ≤ 0.25
QQCV | ≤ 0.25
HHKS | ≤ 0.25
ISVD | ≤ 0.25
AFGA | ≤ 0.25

Variant | enrichment ratio
NYGC | ≤ 0.25
WHYL | ≤ 0.25
QGWY | 75.8
QGPY | ≤ 0.25
QGGY | 14.3
FFGY | ≤ 0.25
QPGY | ≤ 0.25
FFWY | ≤ 0.25
QEIM | ≤ 0.25
AGDM | ≤ 0.25
AGRM | ≤ 0.25
AGIM | 11.8
NAIM | ≤ 0.25
MMIM | ≤ 0.25
TQGM | 14.5
MEIM | 48.5
SAIM | 11.6
SAWM | 3.72
TQWM | ≤ 0.25
TQRM | ≤ 0.25
